# Screening results as filed in PubChem.
# The list is not random: actives were taken first. Their share in the collection is about 18%.
# TDP1 cell noCPT = qHTS for Inhibitors of human tyrosyl-DNA phosphodiesterase 1 (TDP1): qHTS in cells in absence of CPT. hit rate 15% among 420,000. Potency, µM (doses to about 46.2 µM), without a hit: top-dose activity change, negative = growth inhibition, most hits filed as inhibitors. DT40 Tdp1-/- hTDP1 cells, no CPT, ATP luminescence, 48 h; also: potency is read from the fitted curve at half-maximal effect; % is scaled to controls: 0 for no effect and ±100 for the full control effect; nearly all actives have a fitted effect of over 55% in size
#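 Compound effects on proliferation are scored in DT40 Tdp1-/-;hTDP1 cells in the absence of CPT. ATP levels (CellTiter-Glo luminescence) are recorded after a ≥48 hr, 37 °C incubation.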
# TDP1 cell CPT = growth inhibition of DT40 Tdp1-/-;hTDP1 cells with camptothecin (screen for TDP1 inhibitors); Potency, µM (series often up to 46.2 µM), without a hit: top-dose activity change, negative = growth inhibition, hits mostly inhibitors; chicken DT40 Tdp1-/-;hTDP1 cells + 20 nM CPT, ATP luminescence, 48 h; hit rate 12% among 420,000; also: potency is read from the fitted curve at half-maximal effect; % is scaled to controls: 0 for no effect and ±100 for the full control effect; nearly all actives have a fitted effect of over 55% in size
#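 Chicken DT40 Tdp1-/- cells complemented with human TDP1, 400 cells/well, exposed to compounds plus 20 nM camptothecin for at least 48 h at 37 C; viability read as ATP content by CellTiter-Glo luminescence.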
# HepG2 viability = HepG2 cytotoxicity, counter-screen for TGF-b inhibitors | HepG2 CAGA-GFP viability, ATP luminescence, 18 h | Potency, µM (highest dose often 46.1 µM), inactives show at the highest dose activity change, negative = cytotoxicity, hits mostly cytotoxic | hit rate 0.76% among 410,000 | AID 588856; also: potency is read from the fitted curve at half-maximal effect
#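 HepG2 CAGA-GFP cells (1000/well, DMEM with 1% FBS) received compound, then TGF-beta at 500 pg/mL final, and were incubated 18 hours at 37 degrees C. Viability was read by CellTiter-Glo luminescence. Media-only wells were set as complete cell-killing and DMSO as no toxicity.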
# TGFb SMAD3 inh = inhibitors of TGF-b signaling. HepG2 CAGA-GFP TGF-b/SMAD3 reporter, GFP fluorescence, 18 h; TGF-beta stimulated, 500 pg/mL final. Potency, µM (doses to about 46.1 µM), inactives show at the top dose activity, negative = inhibition, most hits filed as inhibitors. hit rate 1.2% among 410,000. AID 588855; also: potency is read from the fitted curve at half-maximal effect; % is scaled to controls: 0 for no effect and ±100 for the full control effect; nearly all actives have a fitted effect of over 65% in size
#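 TGF-beta reporter screen: HEPG2 CAGA-GFP, 1% FBS, 500 pg/mL TGF-beta final, 18 h; per-cell GFP summed per well; curves fitted and categorized by class.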
# TDP1 block = TDP1 (human) enzyme inhibition; Q9NUW8; recombinant TDP1, AlphaScreen DNA substrate cleavage; Potency, µM (top dose mostly 130 µM), for inactives: top-dose activity change, negative = inhibition, hits mostly inhibitors; hit rate 0.28% among 350,000; also: potency is read from the fitted curve at half-maximal effect; % is scaled to controls: 0 for no effect and ±100 for the full control effect; nearly all actives have a fitted effect of over 40% in size
# Target sequence (Q9NUW8 whole entry, looked up): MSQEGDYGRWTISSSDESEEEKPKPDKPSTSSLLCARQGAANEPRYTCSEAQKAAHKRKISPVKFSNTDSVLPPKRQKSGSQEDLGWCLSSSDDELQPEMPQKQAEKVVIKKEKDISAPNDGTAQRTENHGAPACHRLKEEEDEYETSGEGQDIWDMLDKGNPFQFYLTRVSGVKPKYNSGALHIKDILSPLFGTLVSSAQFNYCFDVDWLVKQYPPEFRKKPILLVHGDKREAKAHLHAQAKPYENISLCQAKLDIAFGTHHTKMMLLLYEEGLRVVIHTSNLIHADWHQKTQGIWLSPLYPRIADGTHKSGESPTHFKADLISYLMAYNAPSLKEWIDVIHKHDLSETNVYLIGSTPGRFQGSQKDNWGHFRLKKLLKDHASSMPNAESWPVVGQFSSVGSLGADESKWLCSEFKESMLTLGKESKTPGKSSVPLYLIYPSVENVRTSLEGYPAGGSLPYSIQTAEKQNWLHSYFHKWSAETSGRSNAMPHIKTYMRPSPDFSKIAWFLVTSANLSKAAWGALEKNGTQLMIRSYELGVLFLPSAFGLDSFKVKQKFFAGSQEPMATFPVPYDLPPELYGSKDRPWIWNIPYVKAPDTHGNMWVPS
#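 Recombinant human Tdp1 (E. coli-expressed, 1 nM final) preincubated with compounds 15 min at room temperature, then 5'-biotin/3'-phosphotyrosine-FITC DNA substrate (15 nM final) added for 5 min. AlphaScreen beads (10 ug/ml final) added 10 min; cleavage lowers signal.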
# IL1B secr inh = blocks inflammasome-driven IL-1 beta release; activity change, % at 57.5 µM; AID 743279; hit rate 4.7% among 360,000; THP-1 LPS/ATP IL-1B secretion, AlphaLISA, 16 h; hits give low values; in the data active = activity change below about -50%; inconclusive = mostly about -30% to -49%; also: % is scaled to controls: 0 for no effect and ±100 for the full control effect
#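 THP-1 cells pretreated 1 hr with compounds (up to 57.5 uM final), then stimulated with LPS (250 ng/mL final) plus ATP (1.25 mM final); secreted IL-1B measured by AlphaLISA after 16 hr, decreased signal indicating inhibition.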
# Numbers without * were called inactive; ? = inconclusive; . = not tested or not shown; [ ] = dose if it differs, or a comment. Unless noted, calls follow the shape of the dose curve; as a rule, active = well fitted curve in the direction sought with a large enough effect; inconclusive = small, poorly fitted or top-dose-only effect, or another doubt; inactive = no such curve, though single readings can be large; an effect the other way counts as inactive or inconclusive.
SMILES,TDP1 cell noCPT,TDP1 cell CPT,HepG2 viability,TGFb SMAD3 inh,TDP1 block,IL1B secr inh
Cc1ccc(CCNC(=O)c2c[nH]c3ccc(S(=O)(=O)Nc4cccc(C(F)(F)F)c4)cc3c2=O)cc1,?,21µM*,-47%,0%,-9%,.
CC1(C)COC(c2ccc3c(c2)OCO3)OC1,-9%,9%,10%,10%,.,15
CC(=O)Nc1ccc(S(=O)(=O)NC2CC2)cc1,-8%,-4%,-46%,-2%,.,10
CCC/C(O)=C1\C(=O)CC(C)(C)CC1=Nc1ccc(OC)cc1,15µM*,?,-1%,28%,.,-20
O=C(Nc1ccc(Cl)c(S(=O)(=O)N2CCOCC2)c1)c1ccccc1-c1ccc(C(F)(F)F)cc1,16µM*,?,-23%,-27%,5%,-14
COC(=O)c1ccc2nc(C)cc(Nc3ccc(N(C)C)cc3)c2c1,?,-1%,-22%,-19%,11%,8
O=C(NCC1COc2ccccc2O1)c1cccc(S(=O)(=O)N2CCN(c3ccccc3)CC2)c1 (stereo not drawn),21µM*,18µM*,-8%,0%,-9%,-4
O=C(NC(=O)c1cccc(OC(F)(F)C(F)F)c1)OC1CCS(=O)(=O)C1 (stereo not drawn),-15%,5%,-9%,0%,3%,3
CN(Cc1ccccc1)S(=O)(=O)c1ccc(OCC(=O)Nc2cccc([N+](=O)[O-])c2)cc1,-18%,-1%,1%,-10%,-3%,0
O=C(COC(=O)C1=COCCO1)NCc1ccc(F)cc1,17%,28%,-77%,-7%,2%,24
COc1ccc(CCNc2ncnc3nc[nH]c23)cc1,6.3µM*,2.8µM*,-5%,5%,1%,.
CCOc1ccccc1NC(=O)CN1CCN(C(=O)C2CCCO2)CC1 (stereo not drawn),-11%,5%,1%,0%,0%,0
CCOc1ncccc1C(=O)Nc1cccc(-c2nc3cccnc3s2)c1,13µM*,?,-5%,0%,3%,57
O=C(Nc1cccc(Cl)c1)c1cc2c(=O)n3ccccc3nc2s1,1%,-8%,5%,2%,1%,11
C[C@H](O)[C@@H]1C(=O)N2CCc3ccc(-c4ccccc4)cc3[C@@H]2C[C@@H]1N(C)C(=S)Nc1ccc(F)cc1,?,?,-26%,?,.,18
CCC(C)c1ccc(NC(=O)COc2c(F)c(F)c(C(F)(F)F)c(F)c2F)cc1 (stereo not drawn),?,?,-77%,?,1%,-77*
COc1cccc(-c2oc3c(c2C#CCCO)C(O)CCC3)c1 (stereo not drawn),-15%,-8%,.,.,.,3
COc1ccc(C2CC(c3ccc(C)cc3)=NN2C(=O)c2ccccc2)cc1 (stereo not drawn),15µM*,21µM*,-35%,?,.,?
COc1ccc(OC)c(S(=O)(=O)Nc2ccc(C(C)=O)cc2)c1,18µM*,11µM*,-26%,-7%,3%,14
CCC(C(=O)NC1CCCC1)N(Cc1ccccc1Cl)C(=O)c1snc(C(N)=O)c1N (stereo not drawn),13µM*,-5%,-3%,0%,0%,-1
CC(=O)c1cccc(NC(=O)c2cc(-c3ccncc3)nc3ccccc23)c1,18µM*,?,-23%,-1%,3%,-7
COC(=O)c1ccc(C(=O)OC)c(NC(=O)C2CC(=O)N(C3CCCC3)C2)c1 (stereo not drawn),-15%,-1%,0%,-1%,.,21
CN(C(=O)c1cccc(NC(=O)Cc2ccc(NC(=O)C3CCN(C(=O)CCc4ccccc4)CC3)cc2)c1)C1CCCCC1,15µM*,21µM*,-13%,-23%,.,-9
C=C(C)COc1ccc2c(C)c(CCC(=O)NC3CC3)c(=O)oc2c1,?,18µM*,-24%,-18%,1%,-11
Cc1ccc(OCCSc2nc3ccc(NC(=O)c4ccc(F)cc4)cc3s2)cc1,?,?,0%,5%,2%,.
SMILES,TDP1 cell noCPT,TDP1 cell CPT,HepG2 viability,TGFb SMAD3 inh,TDP1 block,IL1B secr inh
Cc1sc2nc(CN(Cc3cccs3)C(=O)NC3CCCCC3)[nH]c(=O)c2c1C,?,23µM*,-4%,?,4%,?
O=S(=O)(c1ccccc1)N1CCC2(CCN(c3ccncc3)CC2)CC1,13µM*,12µM*,.,.,.,.
CC1CN(CCC(=O)Nc2ccccc2F)CC(C)O1 (stereo not drawn),4%,20%,4%,6%,3%,9
CCC(C)NC(=O)c1cnn(-c2cccc(F)c2)c1-n1cccc1 (stereo not drawn),16µM*,21µM*,-31%,-14%,5%,.
COc1cc(F)cc(-c2ccc3c(c2)c(C#Cc2ccsc2)c(-c2cc(OC)cc(OC)c2)n3C)c1,15µM*,?,-1%,-1%,1%,-11
COc1cccc(C(C(=O)NC2CCCCC2)N(C(=O)c2csnn2)C2CC2)c1 (stereo not drawn),?,-24%,-11%,3%,4%,-16
Cc1cccc(N2CCN(S(=O)(=O)c3cc(C(=O)Nc4ccc(Oc5ccccc5)cc4)ccc3F)CC2C)c1 (stereo not drawn),2.9µM*,2.1µM*,-19%,-13%,8%,.
CN1CCN(CC#Cc2ccccc2)CC1CCO (stereo not drawn),8%,0%,-10%,1%,.,15
CCCCCCCN1C/C=C\C(c2ccc(OC)cc2)N(Cc2ccc(F)cc2)C(=O)[C@H]1Cc1ccccc1 (stereo partly drawn),18µM*,?,2%,6%,1%,4
Cc1ccc(OCCN2CCC2(C)C(=O)NCc2ccc(C(F)(F)F)cc2)cc1 (stereo not drawn),21µM*,?,-39%,13µM*,.,-19
CCOC(=O)N1CCN(C(=O)c2ccc3c(=O)n(CCc4ccccc4)c(=S)[nH]c3c2)CC1,-30%,-18%,-34%,-18%,4%,34
CSCCC1NC(=O)N(CC(=O)Nc2c(Cl)cc(Cl)cc2Cl)C1=O (stereo not drawn),?,16µM*,-34%,-1%,4%,-5
CCN(c1ccccc1)S(=O)(=O)c1ccc(OC)c(OC)c1,-15%,-3%,-2%,15%,-1%,-2
CCc1cc2c(NC(Cc3ccccc3)C(=O)O)nc(C)nc2s1 (stereo not drawn),-25%,-2%,-1%,2%,.,32
COc1ccc(NC(=O)Cn2c(-c3ccc(F)cc3)cc(C(C)=O)c2C)c(OC)c1,-18%,0%,1%,-18%,2%,.
O=C(OCC(=O)N1CCN(c2ccccc2)CC1)C1CCCN1S(=O)(=O)c1ccc(Cl)cc1 (stereo not drawn),21µM*,?,-19%,0%,2%,7
COc1ccc(N=C2C(=Nc3ccc(OC)cc3)N(c3ccc(OC)cc3)C(=S)N2C)cc1,?,?,-22%,-8%,11%,-13
O=c1oc2ccc(Cl)cc2cc1-c1nnc(Nc2cccc(C(F)(F)F)c2)s1,2.6µM*,?,-13%,1%,4%,-7
CCC(=O)c1cccc(-c2ccccc2)c1CC,-16%,5%,3%,8%,.,-69*
